Data on 27 molecules can be found in PubChem BioAssay (Tox21).

Values joined by “and” are separate entries in the source; they are usually repeats but may differ in a detail not shown here. Identical values can stand only once. Records with an inconclusive call do not appear. Where a structure was tested more than once in an assay, its records may differ in their call. Active and inactive are the calls of the source. Unless noted, calls come from the whole dose curve; as a rule, active = well fitted curve in the direction sought with a large enough effect in the repeat runs; inconclusive = weak or mixed curves; inactive = no such curve, though single readings can be large; an effect the other way counts as inactive or inconclusive.

A short description of experiment [1]: qHTS assay to identify small molecule antagonists of the sonic hedgehog signaling (Shh) pathway (AID 1259369; calls by dose curve; note: nearly all actives have a fitted effect of over 45% in size; note: potency is the fitted concentration of half-maximal effect). The procedure, abridged:
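For antagonist detection, the reporter line received test compounds together with conditioned medium, incubated 24hr at 37 C, 5% CO2, then luminescence was recorded following 30min room-temperature luciferase reagent incubation.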
(qHTS replaces the single test concentration by a dilution series.)

Experiment [2] can be described thus: qHTS assay to identify small molecule agonists of the androgen receptor (AR) signaling pathway in the presence of an antagonist - cell viability counter screen (AID 1259379). Note: nearly all actives have a fitted effect of over 25% in size. Note: potency is the fitted concentration of half-maximal effect. The procedure, abridged:
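Seed MDA-kb2 at 3,000 cells/well; incubate 5 hr, 37C, 0% CO2. Add nilutamide to 3.0uM final, then pin compounds at 15 concentrations. Incubate 16 hr. Add CellTiter-Fluor at 15 hr, read fluorescence after 1 hr.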

The nature of experiment [3]: qHTS assay to identify small molecule agonists of the estrogen receptor beta (ER-beta) signaling pathway - cell viability counter screen (AID 1259380). Note: nearly all actives have a fitted effect of over 30% in size. Note: potency is the fitted concentration of half-maximal effect. The procedure, abridged:
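CellTiter-Glo read, 30 min RT, same wells as bla assay; cells ER-beta-UAS-bla HEK293T; 16 hr compound, 37C; medium 2% charcoal-stripped FBS.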

Experiment [4] in a line: qHTS assay to identify small molecule antagonists of the estrogen receptor beta (ER-beta) signaling pathway - cell viability counter screen (AID 1259382). Note: nearly all actives have a fitted effect of over 55% in size. Note: potency is the fitted concentration of half-maximal effect. The procedure, abridged: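 In this multiplexed counter screen, cells were seeded at 2,000 per well in medium with 2% charcoal-stripped FBS and incubated 6 hr before compound and 1nM final E2 were added. Sixteen hours later, ATP-based luminescence reported viability.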

The nature of experiment [5]: qHTS assay to identify small molecule agonists or antagonists of the thyroid stimulating hormone receptor (TSHR) signaling pathway - wild type cell line counter screen (AID 1259384; calls by dose curve). The procedure, abridged:
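Counter screen in untransfected Hek293: compounds (15-point titration, triplicate) plus phosphodiesterase inhibitor Ro20-1724 added after 18 h plating; 30 min RT. Intracellular cAMP via competitive d2/cryptate immunoassay, 1 h incubation.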

In experiment [6] the target is Thyrotropin receptor (Homo sapiens) (UniProt P16473). Kind of experiment: qHTS assay to identify small molecule antagonists of the thyroid stimulating hormone receptor (TSHR) signaling pathway (AID 1259385; calls by dose curve; note: nearly all actives have a fitted effect of over 20% in size; note: potency is the fitted concentration of half-maximal effect). The procedure, abridged:
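Antagonist mode: compound-treated TSHR-expressing HEK293 cells were stimulated with 1.5 ng/mL TSH (final) in presence of Ro20-1724 for 30 min at RT. HTRF cAMP detection after 1 h; each compound tested at 15 concentrations, triplicate.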

Experiment [7] in a line: qHTS assay to identify small molecule agonists of the estrogen receptor alpha (ER-alpha) signaling pathway in the presence of an antagonist - cell viability counter screen (AID 1259386).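 Note: cells exposed to compounds for 22 h at 37 °C before the viability read; nearly all actives have a fitted effect of over 30% in size.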 Note: potency is the fitted concentration of half-maximal effect. The procedure, abridged: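 Viability counter screen using VM7Luc4E2 (full-length ER-alpha, four ERE-luciferase). The cells were treated with compounds alongside ICI-182,780 10.0nM for 22hr, and live-cell protease fluorescence was quantified with CellTiter-Fluor.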

Experiment [8] concerns the target Estrogen receptor (Homo sapiens) (UniProt P03372). Kind of experiment: qHTS assay to identify small molecule agonists of the estrogen receptor alpha (ER-alpha) signaling pathway in the presence of an antagonist (AID 1259383; calls by dose curve; note: top concentration of the series differs between compounds; nearly all actives have a fitted effect of over 15% in size). The procedure, abridged:
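Stably transfected VM7Luc4E2 reporter cells, kept 5 days in charcoal-stripped serum, received ICI-182,780 at 10.0nM final before compound addition. Following 22hr incubation at 37C and 5% CO2, luciferase signal was read by luminescence.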

For experiment [9], the target named is Estrogen receptor beta (Homo sapiens) (UniProt Q92731). The experiment is described as follows: qHTS assay to identify small molecule agonists of the estrogen receptor beta (ER-beta) signaling pathway (AID 1259377; active = well fitted activation curve with a large enough effect in the signal ratio in the repeat runs, not every such curve was filed as active; the % refers to the signal ratio). The procedure, abridged:
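A UAS-controlled beta-lactamase reporter in ER-beta-UAS-bla HEK293T cells reports receptor activation. Compounds act for 16 hr at 37C in 2% charcoal-stripped serum, and a FRET substrate is read by fluorescence after 2 hours.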

Experiment [10] has the same target. Kind of experiment: qHTS assay to identify small molecule antagonists of the estrogen receptor beta (ER-beta) signaling pathway (AID 1259378; active = well fitted inhibition curve with a large enough effect in the signal ratio in the repeat runs, not every such curve was filed as active; the % refers to the signal ratio; note: potency is the fitted concentration of half-maximal effect). The procedure, abridged: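 Antagonist mode: compounds added to beta-lactamase reporter HEK293T ER-beta-UAS cells stimulated with E2 (1nM final), 16 hr at 37C. LiveBLAzer B/G FRET substrate, 2 hours room temperature, fluorescence read-out.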
% is set by controls: 0 for no effect and ±100 for the full control effect.

Thyrotropin receptor (Homo sapiens), sequence (P16473 whole entry, looked up): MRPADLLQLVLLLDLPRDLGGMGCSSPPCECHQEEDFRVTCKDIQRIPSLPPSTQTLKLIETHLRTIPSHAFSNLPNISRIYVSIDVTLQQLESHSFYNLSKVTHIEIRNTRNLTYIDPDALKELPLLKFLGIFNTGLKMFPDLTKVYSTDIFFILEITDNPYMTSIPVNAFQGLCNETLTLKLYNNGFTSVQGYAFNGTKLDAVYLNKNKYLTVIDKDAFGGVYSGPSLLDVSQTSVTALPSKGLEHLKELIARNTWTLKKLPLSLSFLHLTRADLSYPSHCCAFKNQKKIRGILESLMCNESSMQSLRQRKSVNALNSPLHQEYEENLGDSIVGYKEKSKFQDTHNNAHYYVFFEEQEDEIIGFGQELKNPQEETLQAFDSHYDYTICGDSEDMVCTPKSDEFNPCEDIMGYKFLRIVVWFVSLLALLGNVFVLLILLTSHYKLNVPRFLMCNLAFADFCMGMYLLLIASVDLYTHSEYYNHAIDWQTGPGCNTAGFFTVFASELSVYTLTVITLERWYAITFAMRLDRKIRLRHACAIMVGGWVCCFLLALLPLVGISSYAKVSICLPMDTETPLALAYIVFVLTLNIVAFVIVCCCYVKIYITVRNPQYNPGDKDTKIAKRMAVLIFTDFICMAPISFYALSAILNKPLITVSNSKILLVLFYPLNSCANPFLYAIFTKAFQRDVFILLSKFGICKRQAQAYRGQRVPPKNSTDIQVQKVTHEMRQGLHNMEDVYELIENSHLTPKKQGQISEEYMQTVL
Estrogen receptor beta (Homo sapiens), sequence (Q92731 whole entry, looked up): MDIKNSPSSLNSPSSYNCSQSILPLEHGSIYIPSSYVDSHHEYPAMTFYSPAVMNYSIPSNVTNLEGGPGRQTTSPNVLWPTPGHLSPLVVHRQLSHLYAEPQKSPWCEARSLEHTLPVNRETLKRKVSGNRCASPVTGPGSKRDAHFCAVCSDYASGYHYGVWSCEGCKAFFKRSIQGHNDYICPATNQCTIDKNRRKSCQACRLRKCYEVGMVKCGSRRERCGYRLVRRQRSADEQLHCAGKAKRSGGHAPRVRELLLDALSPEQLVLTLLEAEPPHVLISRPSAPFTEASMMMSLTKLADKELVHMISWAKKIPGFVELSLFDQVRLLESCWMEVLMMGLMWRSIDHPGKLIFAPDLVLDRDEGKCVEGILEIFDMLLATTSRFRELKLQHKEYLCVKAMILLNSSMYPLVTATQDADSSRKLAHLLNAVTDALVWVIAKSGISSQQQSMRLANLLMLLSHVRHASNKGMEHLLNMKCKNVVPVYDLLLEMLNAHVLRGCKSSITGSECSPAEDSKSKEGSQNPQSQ
Estrogen receptor (Homo sapiens), sequence (P03372 whole entry, looked up): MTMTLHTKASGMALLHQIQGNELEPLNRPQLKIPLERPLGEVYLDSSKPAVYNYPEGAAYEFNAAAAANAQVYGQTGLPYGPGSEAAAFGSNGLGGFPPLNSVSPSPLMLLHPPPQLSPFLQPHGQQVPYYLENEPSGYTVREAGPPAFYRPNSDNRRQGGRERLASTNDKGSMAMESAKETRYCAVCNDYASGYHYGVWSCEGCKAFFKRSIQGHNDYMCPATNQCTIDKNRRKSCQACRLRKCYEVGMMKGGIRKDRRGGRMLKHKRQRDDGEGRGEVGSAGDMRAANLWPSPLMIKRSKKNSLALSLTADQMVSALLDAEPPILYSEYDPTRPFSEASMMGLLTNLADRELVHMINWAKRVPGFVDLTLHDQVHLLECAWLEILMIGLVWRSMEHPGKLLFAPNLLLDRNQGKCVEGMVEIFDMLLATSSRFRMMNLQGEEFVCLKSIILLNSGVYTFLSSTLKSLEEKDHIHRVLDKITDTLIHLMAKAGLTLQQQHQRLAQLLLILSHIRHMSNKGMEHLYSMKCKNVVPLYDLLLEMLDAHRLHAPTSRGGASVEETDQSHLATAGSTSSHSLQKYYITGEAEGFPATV

On to `Cc1cc(C)nc(NS(=O)(=O)c2ccc(N)cc2)n1`, for which the Potency result in [1], in experiment [2], in experiment [3], in experiment [4], in experiment [5] and in experiment [6] was “inactive” throughout. In experiment [7], the Potency entry is “inactive”.

With `CCCC[P+](CCCC)(CCCC)CCCC`, the Potency result in experiment [1], in experiment [4], in experiment [5], in [6] and in experiment [7] was “inactive” in each case. Further, the Potency in experiment [2] is 60.9 µM (active) and 62.3 µM (active) and 61.1 µM (active).

Regarding `O=C(Nc1ncc([N+](=O)[O-])s1)c1cccs1`, the Potency result in experiment [1], in experiment [5] and in [6] was “inactive” throughout. Besides, the Potency in [2] and in experiment [7] was 26.6 µM (active) each time.

Consider `O=c1[nH]cnc2c1ncn2[C@H]1CC[C@@H](CO)O1`, for which the Potency result in [1], in [2], in experiment [3], in experiment [4], in experiment [5] and in [6] was “inactive” in each case. Also, the Potency entry in experiment [7] is “inactive”.

Turning to `COc1ccc2cc(S(=O)(=O)N[C@H](CC(=O)N[C@H](Cc3ccc(CN4[C@H](C)CCC[C@@H]4C)cc3)C(=O)N(C)C(C)C)c3ccc4c(c3)OCO4)ccc2c1`, the Potency result in [1] and in [5] was “inactive” throughout. Further, the Potency in experiment [2] was 51.6 µM (active); in [3], 18.3 µM (active); in [4] it was 29 µM (active); in [6], 57.9 µM (active); in [7] it was 36.5 µM (active).

On to `O=C1OC2(c3ccccc31)c1cc(Br)c(O)c(Br)c1Oc1c2cc(Br)c(O)c1Br`, for which the Potency result in [1], in [3] and in [4] was “inactive” each time. The Potency was 7.81 µM (active) and 22.3 µM (active) and 11.9 µM (active) in experiment [2]; 24.7 µM (active) and 21.1 µM (active) in [6]; 11 µM (active) and 19.9 µM (active) and 10.6 µM (active) in experiment [7].

As for `COc1cccc(O)c1O`, the Potency in experiment [1] is 8.97 µM (active); in experiment [3] it was 56.6 µM (active). Further, the Potency result in [4] and in experiment [8] was “inactive” throughout.

For `CCCCC(CC)C(=O)O` (stereo unspecified), the Potency result in experiment [1], in experiment [2], in [3], in [4], in experiment [5] and in [6] was “inactive” throughout. The Potency entry in experiment [7] is “inactive”.

Regarding `Cc1ccc(S(=O)(=O)O)cc1`, the Potency entry in experiment [1], in experiment [2], in experiment [3], in [4] and in experiment [7] was “inactive” each time.

As to `NC(=O)n1c(O)c(C(=O)c2cccs2)c2cc(Cl)ccc21`, the Potency in [1] was 10.6 µM (active); in [2], 29.8 µM (active); in experiment [7], 29.8 µM (active). In addition, the Potency result in experiment [4], in experiment [5] and in [6] was “inactive” each time.

Turning to `CC(=O)Nc1c(I)c(NC(C)=O)c(I)c(C(=O)O)c1I`, the Potency result in experiment [1], in experiment [2], in experiment [3], in experiment [4], in experiment [5] and in [6] was “inactive” each time. The Potency result in experiment [7] was “inactive”.

As to `O=C1O[C@H]([C@@H](O)CO)C(O)=C1O`, the Potency result in experiment [1], in experiment [2], in experiment [3], in [4], in [5] and in experiment [6] was “inactive” throughout. In addition, the Potency entry in experiment [7] was “inactive”.

For the molecule `C=C1CC[C@H](O)C/C1=C\C=C1/CCC[C@]2(C)[C@@H]([C@H](C)CCCC(C)C)CC[C@@H]12`, the Potency in experiment [1] is 17.1 µM (active); in experiment [3] it was 42.9 µM (active); in [4], 30.4 µM (active). Moreover, the Potency result in [5] and in [6] was “inactive” throughout.

`COc1ccc(CN(CCN(C)C)c2ccccn2)cc1`: the Potency entry in [1], in [2], in experiment [4] and in [7] was “inactive” in each case. Moreover, in [3], the Potency was 50.2 µM (active) and inactive.

In the case of `CN(C)C(=S)SC(=S)N(C)C`, the Potency is 280 nM (active) and 109 nM (active) and 2.66 µM (active) in [1]; 3.96 µM (active) and inactive in experiment [2]; 1.25 µM (active) and 2.17 µM (active) and 1.06 µM (active) in experiment [3]; 1.37 µM (active) and 1.88 µM (active) in experiment [4]; 35.3 µM (active) and 3.06 µM (active) and inactive in [7]. In addition, the Potency entry in experiment [5] and in experiment [6] was “inactive” throughout.

On to `Cn1c(=O)c2c(ncn2C)n(C)c1=O`, for which the Potency in [1] is 17.4 µM (active) and inactive; in [2], 55.1 µM (active) and inactive; in [7] it was 61.9 µM (active) and inactive. The Potency entry in [3] and in [4] was “inactive” throughout.

With `C1CCC(C(CC2CCCCN2)C2CCCCC2)CC1` (stereo unspecified), the Potency result in experiment [9], in experiment [5] and in experiment [7] was “inactive” in each case. In addition, the Potency was 18.8 µM (active) in experiment [10]; 29.8 µM (active) in experiment [2]; 23.7 µM (active) in experiment [3]; 18.8 µM (active) in experiment [4]; 33.5 µM (active) in [6].

Take `CCCCNC(=O)NS(=O)(=O)c1ccc(C)cc1`: the Potency result in experiment [1], in experiment [2], in [3], in experiment [4] and in experiment [7] was “inactive” each time.

Consider `COc1ccc(OC(F)(F)F)cc1CN[C@H]1CCCN[C@H]1c1ccccc1`, for which the Potency in experiment [1] was 10.9 µM (active); in experiment [2], 48.6 µM (active); in [3], 34.4 µM (active); in [4], 30.6 µM (active). The Potency entry in experiment [5] and in experiment [7] was “inactive” in each case.

Turning to `Nc1ccc(O)c([N+](=O)[O-])c1`, the results for the Potency in [1], in experiment [2] and in experiment [7] were 13.5 µM (active), 27.3 µM (active) and 43.3 µM (active), respectively. In experiment [4], the Potency entry is “inactive”.

For `COc1ccc2c(c1)c(CC(=O)O)c(C)n2C(=O)c1ccc(Cl)cc1`, the Potency entry in experiment [1], in [2], in [4], in experiment [5], in experiment [6] and in experiment [7] was “inactive” each time.

Regarding `C[C@](N)(Cc1ccc(O)c(O)c1)C(=O)O`, the Potency entry in experiment [1], in experiment [2], in experiment [3] and in experiment [4] was “inactive” each time. Moreover, the Potency result in [7] was “inactive and 54.3 µM (active)”.

`Nc1ccc2c(c1)CN1C(=O)c3ccccc3C1=N2`: the activity change, negative = inhibition in [1] was -44.1% [at 19 µM] (inactive). Besides, in [3], the Potency was 5.8 µM (active). The cAMP activity change in experiment [5] was -1.34% [at 18.9 µM, stronger effect = higher value] (inactive).

With `CC(O)(P(=O)(O)O)P(=O)(O)O`, the Potency entry in [1], in experiment [2], in experiment [3], in experiment [4], in experiment [5] and in experiment [6] was “inactive” each time. Besides, the Potency result in [7] is “inactive”.

As for `CN1CCC[C@H]1c1cccnc1`, the Potency result in experiment [1], in [2], in experiment [3], in experiment [4] and in experiment [7] was “inactive” each time.

Regarding `CC(=O)CC(c1ccccc1)c1c(O)c2ccccc2oc1=O` (stereo unspecified), in experiment [1], the Potency is 27.4 µM (active) and inactive. The Potency result in experiment [2], in [3], in [4] and in experiment [7] was “inactive” in each case.

Regarding `C1=CC2C3C=CC(C3)C2C1` (stereo unspecified), the Potency entry in [10], in experiment [2], in [3], in experiment [4], in experiment [5] and in experiment [7] was “inactive” in each case.
